Measurements taken from PubChem BioAssay (NCATS).
Records with an inconclusive call do not appear. Unmarked numbers belong to inactive results. Activity calls are given as the source filed them. The call rests on the fitted dose curve; in most records, active means well fitted inhibition curve with a large enough effect; inconclusive means small, poorly fitted or top-dose-only effect; inactive means flat fitted curve, though single readings scatter.

system: CP329; assay: qHTS profiling for inhibitors of Plasmodium falciparum proliferation (AID 504749); further: nearly all actives have a fitted effect of over 60% in size;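 on activity, negative = inhibition: 0% = DMSO vehicle and full inhibition = artemisinin control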; conditions: P. falciparum in erythrocytes, SYBR Green DNA, 72 h; series mostly up to 28.7 µM; activity, negative = inhibition: at the top concentration
Method in brief: (§1)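 Parasite proliferation within erythrocytes, 72 h exposure. Endpoint: SYBR Green I fluorescence after overnight lysis at room temperature. Controls: 0.29 uM artemisinin, DMSO.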
Potency means the concentration at half of the fitted maximal effect.

Row | SMILES | activity, negative = inhibition [%] | Potency
1 | CC1(C)C(C=C(Cl)Cl)C1C(=O)OCc1cccc(Oc2ccccc2)c1 (stereo unspecified) | 6.57 | –
2 | CC1=C(/C=C/C(C)=C/C=C/C(C)=C/CO)C(C)(C)CCC1 | -9.29 | –
3 | CN(C)CCCN1c2ccccc2C(C)(C)c2ccccc21 | -14.6 | –
4 | CCN(CC)CCOc1ccc(-c2nc3cc(Cl)ccc3s2)cc1 | -18.5 | –
5 | O=S(=O)(O)c1cc(O)c2c(N=Nc3ccc(Nc4ccccc4)c4c(S(=O)(=O)O)cccc34)cc(S(=O)(=O)O)cc2c1 | -20.4 | –
6 | IC(I)I | -1.44 | –
7 | CC(Cc1ccc(O)c(O)c1)C(C)Cc1ccc(O)c(O)c1 (stereo unspecified) | -22.6 | –
8 | CC[C@@]1(O)C(=O)OCc2c1cc1n(c2=O)Cc2cc3c([N+](=O)[O-])cccc3nc2-1 | – | 12 µM (active)
9 | CCCCCCCC(=O)O | 1.76 | –
10 | CCCCC(CC)COC(=O)CC(C(=O)OCC(CC)CCCC)S(=O)(=O)O (stereo unspecified) | 1.55 | –
11 | C=C1C(=CC=C2CCC[C@@]3(C)[C@@H]2CC[C@H]3[C@H](C)CCCC(C)C)C[C@@H](O)C[C@@H]1O | 17 | –
12 | COc1cc(-c2ccc(-[n+]3nc(-c4ccccc4)nn3-c3ccc([N+](=O)[O-])cc3)c(OC)c2)ccc1-[n+]1nc(-c2ccccc2)nn1-c1ccc([N+](=O)[O-])cc1 | – | 15.1 µM (active)
13 | C#C[C@]1(O)CC[C@H]2[C@@H]3CCC4=CCCC[C@@H]4[C@H]3C(=C)C[C@@]21CC | -3.47 | –
14 | O=C(O)c1cc(=O)c2c3nc4ccccc4oc-3cc(=O)c2[nH]1 | -7.62 | –
15 | NC(=O)c1ncn(C2OC(CO)C(O)C2O)n1 (stereo unspecified) | -1.29 | –
16 | Nc1c(Br)cc(Br)cc1CNC1CCC(O)CC1 (stereo unspecified) | -6.16 | –
17 | CC(C)=O | 9.41 | –
18 | COC(=O)C1=C(C#N)NC(C)=C(C(=O)OC(C)C)C1c1cccc([N+](=O)[O-])c1 (stereo unspecified) | – | 15.1 µM (active)

system: CP335; assay: as above; conditions: P. falciparum in erythrocytes, SYBR Green DNA, 72 h; series mostly up to 28.7 µM; activity, negative = inhibition: at the top concentration
Method in brief: as §1

Row | SMILES | activity, negative = inhibition [%] | Potency
19 | CC1(C)C(C=C(Cl)Cl)C1C(=O)OCc1cccc(Oc2ccccc2)c1 (stereo unspecified) | -11.4 | –
20 | O=S(=O)(O)c1cc(O)c2c(N=Nc3ccc(Nc4ccccc4)c4c(S(=O)(=O)O)cccc34)cc(S(=O)(=O)O)cc2c1 | -15.6 | –
21 | IC(I)I | -1.52 | –
22 | CC(Cc1ccc(O)c(O)c1)C(C)Cc1ccc(O)c(O)c1 (stereo unspecified) | -7.6 | –
23 | CC[C@@]1(O)C(=O)OCc2c1cc1n(c2=O)Cc2cc3c([N+](=O)[O-])cccc3nc2-1 | – | 4.78 µM (active)
24 | CCCCCCCC(=O)O | 4.96 | –
25 | CCCCC(CC)COC(=O)CC(C(=O)OCC(CC)CCCC)S(=O)(=O)O (stereo unspecified) | -4.53 | –
26 | CCOC(=O)C1=C(C)NC(C)=C(C(=O)OCC)C1c1ccccc1C=CC(=O)OC(C)(C)C | – | 10.7 µM (active)
27 | NC(=O)c1ncn(C2OC(CO)C(O)C2O)n1 (stereo unspecified) | -12.1 | –
28 | NC1C2CN(c3nc4c(cc3F)c(=O)c(C(=O)O)cn4-c3ccc(F)cc3F)CC12 (stereo unspecified) | – | 6.01 µM (active)
29 | CC(C)=O | 0.224 | –
30 | COC(=O)C1=C(C#N)NC(C)=C(C(=O)OC(C)C)C1c1cccc([N+](=O)[O-])c1 (stereo unspecified) | – | 8.49 µM (active)
31 | CCCCCCOc1ccc(C(=N)N(CCCC)CCCC)c2ccccc12 | – | 8.49 µM (active)
